From PubChem BioAssay AID504834 (National Center for Advancing Translational Sciences (NCATS), 2011)
Among all 320,000 compounds or so, about 22,000 (6.9%) were called active. Entries that show only a call come without a potency. Another 27% or so got no clear call; they are omitted. Calls come from the whole dose curve; as a rule, active = well fitted inhibition curve with a large enough effect; inconclusive = small, poorly fitted or top-dose-only effect, or another doubt; inactive = no such curve, though single readings can be large or run the other way. Many of the other results were omitted from the sample, so actives are more common in it than they were.

assay: Primary qHTS for delayed death inhibitors of the malarial parasite plastid, 96 hour incubation; conditions: P. falciparum luciferase reporter growth; series mostly up to 28.7 µM
Summary of the method: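 Two-generation exposure (96 h) targets delayed-death phenotype. Reporter parasites carrying integrated firefly luciferase, in red cells at 2% hematocrit and 0.05% parasitemia final, kept at 37 C, 5% CO2; luminescence loss indicates inhibition.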
Potency is the fitted concentration of half-maximal effect.

Structure (SMILES)	Potency
COc1ccc(CN(Cc2ccc(OC)cc2)C(=O)c2cccs2)cc1	inactive
O=C(Nc1ccc(C(=O)NCc2ccccc2Cl)cc1)C1=CSCCO1	inactive
O=C(Nc1ccccn1)C1CCN(S(=O)(=O)c2ccccc2)CC1	inactive
CCn1c(=O)c(=O)n(CC)c2cc(S(=O)(=O)N3CCc4ccccc43)ccc21	13.1 µM (active)
CCC(=O)c1ccc(OCC(=O)OCC(=O)NC2CCCCCC2)cc1	inactive
Cc1nn(CC(=O)N/N=C/c2ccc(F)cc2)c(C)c1[N+](=O)[O-]	inactive
COc1ccc(-c2nc(CS(=O)(=O)CC(=O)NCc3cccc(Br)c3)c(C)o2)cc1	inactive
COC(=O)c1cc(N2CCNCC2)nc2ccccc12	inactive
COc1cc2c(cc1OC)C(C(=O)Nc1cc(C)c(OC)c(C)c1)CC(=O)N2 (configuration not stated)	inactive
CN(C)C(=O)Oc1ccc(NC(=O)N2CCOCC2)cc1	3.29 µM (active)
Cc1ccc(/C=N/NC(=O)CNC(=O)COc2ccccc2)o1	inactive
CCOC(=O)c1nnn2c3ccccc3c(=O)n(C)c12	inactive
CCOc1ccc(-n2c(SCC(=O)NC3CCS(=O)(=O)C3)nnc2-c2cccnc2)cc1 (configuration not stated)	inactive
COc1ccccc1OCc1nnc(SCC(N)=O)n1-c1ccccc1	inactive
Cc1ccc(OCC(=O)N/N=C/c2ccncc2)cc1	inactive
CN(C)c1ccc(/C=C2\CC3C4CC=C5CC(O)CCC5(C)C4CCC3(C)C2=O)cc1 (configuration not stated)	2.33 µM (active)
Cc1occc(=O)c1OCc1ccc(F)cc1	inactive
COc1ccccc1N(CC(=O)N1CCCCC1)S(=O)(=O)c1ccccc1	11.7 µM (active)
COc1ccccc1N=C1SCCCN1C	inactive
O=C(Nc1ccccc1)N1CCN(Cc2ccccc2)CC1	inactive
Cc1nc2cc(NC(=O)Nc3cccc(F)c3)ccc2n1C	inactive
CN1C(=O)[C@H]2[C@@H](C3CC3)N3C(=O)CN(Cc4ccccc4)C(=O)[C@@]3(C)[C@H]2C1=O	inactive

Structure (SMILES)	Potency
CS(=O)(=O)NCc1ccc(C(=O)NCc2ccccc2)cc1	inactive
CC(=O)Nc1ccc(Nc2cc(C)nc(Nc3ccc(NC(C)=O)cc3)n2)cc1	2.94 µM (active)
CC(C)(O)C(=O)NN(C(=O)c1ccccc1)c1cccc(Br)c1	inactive
CC1CCN(C(=S)NC(=O)c2ccccc2Br)CC1	inactive
CC(=O)c1c(C)[nH]c(C(=O)COC(=O)CCOc2ccc(C)cc2)c1C	inactive
COc1ccccc1NC(=O)Nc1nc(CC(=O)Nc2ccccc2F)cs1	inactive
CCN(CC(=O)Nc1ccccc1C(F)(F)F)C(=O)CSCc1c(C)noc1C	inactive
CC12CCC(=O)N1C(C(=O)Nc1ccc(F)c(F)c1F)CS2 (configuration not stated)	inactive
O=C(COc1ccccc1[N+](=O)[O-])N/N=C/c1ccc[nH]1	inactive
O=C(COC(=O)c1ccccc1C(=O)N1CCN(c2ccccc2)CC1)NCc1ccccc1	inactive
NC(=O)C1CCN(c2nc(-c3cccc(F)c3)cs2)CC1	inactive
CCCSc1nc2sc3c(c2c(=O)n1-c1ccc(OC)cc1)CCN(C)C3	4.65 µM (active)
CCCOc1ccc(C(=O)CCC(=O)OC(C)C(=O)Nc2ccc(NC(C)=O)cc2)cc1 (configuration not stated)	inactive
O=[N+]([O-])c1cccc(Nc2c3ccccc3nc3ccccc23)c1	inactive
O=C1CC(c2cccc(F)c2)C2=C(CCCC2=O)N1 (configuration not stated)	9.28 µM (active)
COC(=O)c1cc(C(=O)NC(C)C2CC3CCC2C3)cc([N+](=O)[O-])c1 (configuration not stated)	inactive
Cc1cc(=O)oc2cc(OCCC[n+]3ccccc3)ccc12	4.65 µM (active)
CCOc1ccc(NC(=O)CN(C)C(=O)Cn2c(=O)cnc3ccccc32)cc1OCC	inactive
O=C(OCC(=O)N1CCc2ccccc21)C1CCCN1S(=O)(=O)c1ccc(Cl)cc1 (configuration not stated)	inactive
CCN1CCN(c2nc3c(c(=O)[nH]2)CCC3)CC1	inactive
O=C(CN(C(=O)c1csnn1)c1cccc(Cl)c1)NC1CCCC1	inactive
COc1cccc(CNC(=O)c2n[nH]c3ccccc23)c1	inactive

Structure (SMILES)	Potency
O=[N+]([O-])c1cccc(S(=O)(=O)NCc2ccccn2)c1	inactive
O=C1CCCN1C(=O)COc1ccc([N+](=O)[O-])cc1	inactive
Cc1ccc(C)c(N2CCN(C(=O)CCCn3c(=O)c4cccn4c4cccnc43)CC2)c1	13.1 µM (active)
Cc1cc(C)c(C2C3=C(Nc4c2c(C)nn4-c2ccccn2)c2ccccc2C3=O)c(C)c1 (configuration not stated)	6.57 µM (active)
C=CCNC(=S)N/N=C/c1ccc(C)s1	4.65 µM (active)
CCOc1ccc(-n2c(SCC(=O)OC)nc3sc4c(c3c2=O)CCN(C)C4)cc1	0.828 µM (active)
CCOC(=O)c1ccc(N2C(=O)CC(N(C)Cc3ccccc3)C2=O)cc1 (configuration not stated)	1.47 µM (active)
COc1ccccc1CNC(=O)CN1CCC(n2cnc3cc(F)ccc32)CC1	inactive
COC(=O)C1(C)NC(c2ccccc2OC)C2C(=O)N(c3ccccc3)C(=O)C21 (configuration not stated)	inactive
O=C(COC(=O)c1ccccc1F)Nc1cc(S(=O)(=O)N2CCOCC2)ccc1N1CCCC1	inactive
C=Cc1ccc(C(=O)N2CCCC(CCC(=O)N3CCN(c4ccccn4)CC3)C2)cc1 (configuration not stated)	inactive
O=C(NCc1ccc2c(c1)OCO2)c1ccc2c(c1)C(=O)N(CC1CCCO1)C2=O (configuration not stated)	inactive
CCCn1nc(C(=O)NNC(=O)CCOc2ccccc2OCC)c2ccccc2c1=O	inactive
CSC1=NC2(C)CCCCC2C12C=CC(=O)C=C2 (configuration not stated)	13.1 µM (active)
CN(C)S(=O)(=O)c1ccc(N2CCCC2)c(C(=O)Nc2cccc(F)c2)c1	inactive
O=C(Nc1cc(C(F)(F)F)ccc1Cl)C(=O)N1CCCCC1	inactive
CC(C)c1ccc(/C=C2\NC(=O)NC2=O)cc1	inactive
CCN(CC(=O)Nc1c(F)cccc1F)C(=O)c1cnc(C)cn1	inactive
CCc1c(C)nc(SCC(=O)NC2CCCC2)[nH]c1=O	inactive
CC(C)CCN1CCC(C)(NC(=O)c2ccccc2)C1=O (configuration not stated)	inactive
CC[N+](CC)(CC)CCCCCCCCCC[N+](CC)(CC)CC	0.37 µM (active)
COc1ccc(-n2c(=S)[nH]c3sc4c(c3c2=O)CCc2ccccc2-4)cc1	inactive

Structure (SMILES)	Potency
C=CCNC(=O)c1ccc2c3n(nc2c1)-c1ccc(C)cc1CO3	inactive
CC(C)[C@@H](C(=O)O)N(Cc1cccc(CN([C@H](C(=O)O)C(C)C)S(C)(=O)=O)c1)S(C)(=O)=O	inactive
Cc1ccc(CNCc2ccc3c(c2)OCO3)c(C)c1	inactive
COc1ccc(C(=O)Nc2ccc(C3(C#N)CCCC3)cc2)cc1OC	inactive
O=C(Nc1ccccc1)N1CCN(C2c3ccccc3-c3ccccc32)CC1	2.62 µM (active)
O=C(Nc1cccnc1Cl)c1cc(-c2ccccc2O)on1	inactive
O=Cc1cn(-c2ccccc2)nc1-c1ccccn1	inactive
Cc1ccc(C(=O)Oc2ccc(C(=S)N3CCOCC3)cc2)cc1	inactive
c1ccc(C2CNCc3c2ccc2ccccc32)cc1 (configuration not stated)	9.28 µM (active)
CC(OC(=O)CNC(=O)c1ccc(Cl)c([N+](=O)[O-])c1)C(=O)NCc1ccco1 (configuration not stated)	inactive
O=S(=O)(c1ccc(-c2ccno2)s1)N1CCCCC1	inactive
COc1cc(F)c(C2=CC(=O)CC(C)(C)C2)cc1F	inactive
CC(=O)Nc1ccc(NC(=O)COc2ccc(-c3ccccc3)cc2)cc1	inactive
CCCN(c1ccc(C)cc1)c1nc(=O)c2cccnc2s1	6.57 µM (active)
CN1CCN(CC(=O)Nc2cccc([N+](=O)[O-])c2)CC1	inactive
O=[N+]([O-])c1ccc2oc(-c3cccc(O)c3)nc2c1	inactive
CCOc1ccc(NC(=O)COC(=O)C2CCC(=O)N2)c([N+](=O)[O-])c1 (configuration not stated)	inactive
O=C(COc1ccc(Cl)cc1)Nc1ccc2c(c1)OCO2	inactive
CCN1CCN(C(=O)N[C@@H](C(=O)N[C@@H]2C(=O)N3C(C(=O)O)=C(CSc4nnnn4C)CS[C@H]23)c2ccc(O)cc2)C(=O)C1=O	inactive
CCOc1ccc(NC(=O)CSc2nncn2C)cc1	inactive
CC1(C)CC(=O)C=C(c2ccc3ncccc3c2)C1	inactive
Cc1ccc(-c2nc(CS(=O)(=O)CC(=O)NCc3ccc4c(c3)OCO4)c(C)o2)cc1	14.7 µM (active)

Structure (SMILES)	Potency
COc1ccc(N(C)S(=O)(=O)c2ccc3c(c2)CC(C)N3C(=O)C2CC2)c(OC)c1 (configuration not stated)	inactive
CC(=O)N1c2ccc(S(=O)(=O)N(C)CC(=O)N(C)Cc3ccccc3)cc2CC1C (configuration not stated)	inactive
Cc1ccc2nc(SCC(=O)N3CC(C)OC(C)C3)nc(=O)n2c1 (configuration not stated)	inactive
O=C(NCCc1ccc(C(F)(F)F)cc1)c1ccc2c(c1)OCO2	inactive
CN(C)C(=O)Cn1c(=O)n(S(=O)(=O)c2ccccc2)c2ccccc21	inactive
Cc1ccc(OC(=O)c2cncc(Br)c2)c(C)c1	inactive
Cc1cccc(NC(=O)c2cc([N+](=O)[O-])ccc2N2CCN(C)CC2)c1	inactive
O=C(c1ccncc1)N1CCN(S(=O)(=O)c2cccc([N+](=O)[O-])c2)CC1	inactive
COc1cnc(-c2ccccn2)nc1Oc1ccc(C(C)(C)C)cc1	0.329 µM (active)
COc1ccccc1NC(=O)CSc1nnc(Cc2cccn2C)n1-c1ccc(F)cc1	inactive
O=C(CNC(=O)c1ccccc1Br)NNC(=O)c1cccs1	inactive
Cc1ccc(-n2c(C)nnc2SCC(=O)NC2CC2)cc1	inactive
CSc1ccccc1NC(=O)c1cc(C2CC2)on1	7.38 µM (active)
CO[C@H]1[C@@H]2C=CO[C@@H](O[C@H]3O[C@@H](CO)[C@H](O)[C@@H](O)[C@@H]3O)[C@@H]2[C@@]2(CO)O[C@@H]12	inactive
COc1ccccc1NC(=O)CSc1nc2sc3c(c2c(=O)n1-c1ccccc1)CCN(C)C3	1.65 µM (active)
O=C(c1ccco1)N1CCN(Cc2cccc(C(F)(F)F)c2)CC1	inactive
O=C(c1cc2ccccc2o1)N1CCN(S(=O)(=O)c2ccc(Cl)s2)CC1	11.7 µM (active)
COc1ccccc1NC(=O)CN1CCN(S(=O)(=O)c2ccc(Br)cc2)CC1	inactive
O=C(O)c1cc([N+](=O)[O-])c(Nc2cccc3ccccc23)c([N+](=O)[O-])c1	3.29 µM (active)
